Consider seven compounds from PubChem BioAssay (EPA / NIEHS).

Where “and” joins values, the source holds several entries; their conditions need not be identical. Equal values may be shown once. A structure can be active in one record and inactive in another. Calls of active or inactive are those of the source. Rule for the calls: active = hit-call score of the fitted dose curve at least 0.9, where 1 is the maximum; inactive = score below 0.9.

Read-out in assay [1]: Urokinase-type plasminogen activator receptor (uPAR), PLAUR (gene 5329)
As to the kind of experiment: BSK_4H_uPAR: BioMAP Diversity Plus: 4H Assay for Urokinase-type plasminogen activator receptor (uPAR) Biomarker Activity (AID 2283030). The settings on record: primary human endothelial cells (HUVEC); actives raise or lower the signal. The method, boiled down: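 Cell-surface uPAR ELISA signal, measured 24 h after dosing human umbilical vein endothelial cells, was analyzed with bidirectional fitting relative to DMSO. Parallel SRB staining of total protein tracked overt cytotoxicity.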

Read-out in assay [2]: Vascular endothelial growth factor receptor 2 (Homo sapiens) (UniProt P35968)
Kind of assay: BSK_4H_VEGFRII: BioMAP Diversity Plus: 4H Assay for Vascular endothelial growth factor receptor 2 (VEGFR2) Biomarker Activity (AID 2283031). The settings on record: primary human endothelial cells (HUVEC); actives raise or lower the signal. The method, boiled down:
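ELISA read-out of VEGFRII in primary human umbilical vein endothelium, taken 24 h after chemical treatment. Responses are expressed relative to DMSO, with bidirectional fitting.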

Read-out in assay [3]: Vascular cell adhesion molecule 1 (VCAM1), VCAM1 (gene 7412)
As to the kind of experiment: BSK_4H_VCAM1: BioMAP Diversity Plus: 4H Assay for Vascular cell adhesion molecule 1 (VCAM1) Biomarker Activity (AID 2283033). The settings on record: primary human endothelial cells (HUVEC); actives raise or lower the signal. In a few lines: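 Primary human umbilical vein endothelial cells, 4H stimulation system, treated for 24 h; cell-surface VCAM-1 quantified by ELISA. Bidirectional fitting against DMSO; cytotoxicity tracked by SRB total-protein staining in parallel cultures.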

Read-out in assay [4]: Interferon-gamma inducible Protein 10 (IP10), CXCL10 (gene 3627)
As to the kind of experiment: BSK_BE3C_IP10: BioMAP Diversity Plus: BE3C Assay for Interferon-gamma inducible Protein 10 (IP10) Biomarker Activity (AID 2283034). The settings on record: primary human bronchial epithelial cells; actives raise or lower the signal. In a few lines:
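Primary human bronchial epithelial cells, with IP-10 measured by ELISA 24 hours after chemical dosing. Bidirectional fit against DMSO; cytotoxicity checked by SRB total protein staining in parallel cultures.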

Read-out in assay [5]: Monokine induced gamma interferon (MIG), CXCL9 (gene 4283)
Kind of assay: BSK_BE3C_MIG: BioMAP Diversity Plus: BE3C Assay for Monokine induced gamma interferon (MIG) Biomarker Activity (AID 2283035). The settings on record: primary human bronchial epithelial cells; actives raise or lower the signal. In a few lines: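 Primary human bronchial epithelial cells treated for 24 h; MIG levels measured by ELISA, fitted bidirectionally versus DMSO. Parallel SRB total-protein staining assessed cytotoxicity.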

Read-out in assay [6]: Transforming growth factor beta 1 (TGFb1), TGFB1 (gene 7040)
Kind of assay: BSK_BE3C_TGFb1: BioMAP Diversity Plus: BE3C Assay for Transforming growth factor beta 1 (TGFb1) Biomarker Activity (AID 2283036). The settings on record: primary human bronchial epithelial cells; actives raise or lower the signal. In a few lines:
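Primary human bronchial epithelial cells dosed with chemical; TGF-b1 measured by ELISA 24 h after dosing. Bidirectional curve fitting against DMSO negative control; SRB total-protein staining in parallel cultures gauged cytotoxicity.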

Read-out in assay [7]: Plasminogen activator inhibitor-1 (PAI1), SERPINE1 (gene 5054)
As to the kind of experiment: BSK_BE3C_PAI1: BioMAP Diversity Plus: BE3C Assay for Plasminogen activator inhibitor-1 (PAI1) Biomarker Activity (AID 2283037). The settings on record: primary human bronchial epithelial cells; actives raise or lower the signal. In a few lines:
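Primary human bronchial epithelial cells (BE3C system) exposed 24 h; PAI-1 quantified by ELISA. Parallel sulforhodamine B staining of total protein flags cytotoxicity. Bidirectional fit versus DMSO.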

Read-out in assay [8]: urokinase plasminogen activator (uPA), PLAU (gene 5328)
Kind of assay: BSK_BE3C_uPA: BioMAP Diversity Plus: BE3C Assay for urokinase plasminogen activator (uPA) Biomarker Activity (AID 2283038).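 Note: uPA protein level quantified by ELISA in cell cultures; uPA read one day after compound addition.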 The settings on record: primary human bronchial epithelial cells; actives raise or lower the signal. In a few lines: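 Bronchial epithelial cells (human, primary); chemical 24 h; uPA by ELISA; bidirectional fit vs DMSO. SRB (0.1%, after 10% TCA fixation, 560 nm) in parallel cultures for cytotoxicity.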

Read-out in assay [9]: Urokinase-type plasminogen activator receptor (uPAR), PLAUR (gene 5329)
Kind of assay: BSK_BE3C_uPAR: BioMAP Diversity Plus: BE3C Assay for Urokinase-type plasminogen activator receptor (uPAR) Biomarker Activity (AID 2283039).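 Note: cells exposed to compound for one day before measurement.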 The settings on record: primary human bronchial epithelial cells; actives raise or lower the signal. The method, boiled down:
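Primary human bronchial epithelial cells dosed for 24 h; uPAR quantified by ELISA with bidirectional fitting against DMSO. Overt cytotoxicity assessed in parallel cultures by SRB total-protein staining (0.1% SRB, 560 nm).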

Read-out in assay [10]: Interleukin-6 (IL6), IL6 (gene 3569)
Kind of assay: BSK_CASM3C_IL6: BioMAP Diversity Plus: CASM3C Assay for Interleukin-6 (IL6) Biomarker Activity for (AID 2283040). The settings on record: primary human coronary artery smooth muscle cells; actives raise or lower the signal.

Read-out in assay [11]: Tissue plasminogen activator (tPA), PLAT (gene 5327)
As to the kind of experiment: BSK_BE3C_tPA: BioMAP Diversity Plus: BE3C Assay for Tissue plasminogen activator (tPA) Biomarker Activity (AID 2283041).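 For outcome: tPA level quantified by ELISA one day after compound addition.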 The settings on record: primary human bronchial epithelial cells; actives raise or lower the signal. The method, boiled down: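 Primary human bronchial epithelial cells in the BE3C system, exposed to compound for 24 h. tPA was quantified by ELISA; DMSO served as baseline, with gain or loss of signal fitted. Cytotoxicity checked in parallel cultures by SRB total-protein staining.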

Read-out in assay [12]: Interleukin-8 (IL8), CXCL8 (gene 3576)
Kind of assay: BSK_CASM3C_IL8: BioMAP Diversity Plus: CASM3C Assay for Interleukin-8 (IL8) Biomarker Activity (AID 2283042).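 Note: IL-8 protein level quantified by ELISA.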 The settings on record: primary human coronary artery smooth muscle cells; actives raise or lower the signal.

Read-out in assay [13]: Human Leukocyte Antigen - DR isotype (HLADR), HLA-DRA (gene 3122)
As to the kind of experiment: BSK_CASM3C_HLADR: BioMAP Diversity Plus: CASM3C Assay for Human Leukocyte Antigen - DR isotype (HLADR) Biomarker Activity (AID 2283043).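 Note: cell-surface HLA-DR protein level quantified by ELISA.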 The settings on record: primary human coronary artery smooth muscle cells; actives raise or lower the signal.

Read-out in assay [14]: Macrophage colony-stimulating factor (MCSF), CSF1 (gene 1435)
As to the kind of experiment: BSK_CASM3C_MCSF: BioMAP Diversity Plus: CASM3C Assay for Macrophage colony-stimulating factor (MCSF) Biomarker Activity (AID 2283044).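 Note: M-CSF protein amount quantified by ELISA after 24 h exposure.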 The settings on record: primary human coronary artery smooth muscle cells; actives raise or lower the signal.

Read-out in assay [15]: Low-density lipoprotein receptor (LDLR), LDLR (gene 3949)
As to the kind of experiment: BSK_CASM3C_LDLR: BioMAP Diversity Plus: CASM3C Assay for Low-density lipoprotein receptor (LDLR) Biomarker Activity (AID 2283045).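 Note: LDLR protein level on the cell surface quantified by ELISA.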 The settings on record: primary human coronary artery smooth muscle cells; actives raise or lower the signal.

Read-out in assay [16]: Monocyte Chemoattractant Protein-1 (MCP1), CCL2 (gene 6347)
As to the kind of experiment: BSK_CASM3C_MCP1: BioMAP Diversity Plus: CASM3C Assay for Monocyte Chemoattractant Protein-1 (MCP1) Biomarker Activity (AID 2283046).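 Note: MCP-1 level quantified by ELISA 24 h after dosing.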 The settings on record: primary human coronary artery smooth muscle cells; actives raise or lower the signal.

The nature of assay [17]: BSK_CASM3C_Proliferation: Cell Proliferation Assessment in the BioMAP Diversity Plus: CASM3C Assay (AID 2283047).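 Note: sulforhodamine B total protein stain as relative cell number at 560 nm; sub-confluent cells exposed 48 h before staining; fitted both ways against DMSO so gain or loss of cell number.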 The settings on record: primary human coronary artery smooth muscle cells.
Read-out in assay [18]: Monokine induced gamma interferon (MIG), CXCL9 (gene 4283)
Kind of assay: BSK_CASM3C_MIG: BioMAP Diversity Plus: CASM3C Assay for Monokine induced gamma interferon (MIG) Biomarker Activity (AID 2283048). The settings on record: primary human coronary artery smooth muscle cells; actives raise or lower the signal.

Read-out in assay [19]: serum amyloid A (SAA), SAA1 (gene 6288)
As to the kind of experiment: BSK_CASM3C_SAA: BioMAP Diversity Plus: CASM3C Assay for serum amyloid A (SAA) Biomarker Activity (AID 2283049).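 Note: SAA protein level quantified by ELISA.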 The settings on record: primary human coronary artery smooth muscle cells; actives raise or lower the signal.

Read-out in assay [20]: Human Leukocyte Antigen - DR isotype (HLADR), HLA-DRA (gene 3122)
As to the kind of experiment: BSK_BE3C_HLADR: BioMAP Diversity Plus: BE3C Assay for Human Leukocyte Antigen - DR isotype (HLADR) Biomarker Activity (AID 2283032). The settings on record: primary human bronchial epithelial cells; actives raise or lower the signal. The method, boiled down:
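Human primary bronchial epithelial cells (BE3C system) exposed to compound for 24 hours; cell-surface HLA-DR measured by ELISA, fitted bidirectionally relative to DMSO. Total protein by SRB in parallel cultures tracked cytotoxicity.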

In the case of `COC(OC)(C(=O)c1ccccc1)c1ccccc1`, the result in assay [1], in [2], in assay [3], in assay [4], in assay [5] and in assay [6] was inactive. In addition, the outcome in assay [7], in [8], in assay [9], in assay [10], in [11] and in [12] was inactive. The result in assay [13], in [14], in [15], in assay [16], in assay [17] and in assay [18] was inactive. Moreover, the outcome in assay [19] was inactive.
Consider `Nc1cccc(N)n1`, for which the result in assay [1], in [2], in assay [20], in [3], in [4] and in [5] was inactive. Further, the result in assay [6], in assay [7], in [8], in assay [9], in assay [10] and in assay [11] was inactive. In addition, the outcome in assay [12], in assay [13], in [14], in assay [15], in assay [16] and in assay [17] was inactive. The result in assay [18] and in assay [19] was inactive.
In general, AC50 refers to the midpoint of the concentration-response curve, whichever way the signal moves. `Oc1ccccc1Cc1ccccc1O`: the outcome in assay [1], in assay [2], in [20], in [3], in assay [4] and in [5] was inactive. The outcome in assay [7], in assay [8], in assay [9], in assay [10], in assay [12] and in [13] was inactive. Further, the result in assay [14], in assay [15], in assay [16], in assay [17], in assay [18] and in assay [19] was inactive. For the same compound, the AC50 in assay [7] was 18 µM (active); in [11] it was 13.4 µM (active) and 10.2 µM (active).
On to `CCCCCCCCC(CO)CCCCCC` (stereo not drawn), for which the AC50 in [1] is 2.51 µM (active); in assay [4] it was 2.01 µM (active); in [7], 1.36 µM (active). Besides, the outcome in [2], in assay [20], in assay [3], in [5], in assay [6] and in [8] was inactive. The result in assay [9], in assay [10], in assay [11], in [12], in assay [13] and in assay [14] was inactive. For the same compound, the result in assay [15], in assay [16], in assay [17], in assay [18] and in assay [19] was inactive.
With `C=CC(=O)OCC(C)OCC(C)OCC(C)OC(=O)C=C` (stereo not drawn), the AC50 in [1] was 31.1 µM (active); in assay [3], 10.1 µM (active); in assay [4] it was 30.6 µM (active); in assay [10], 16.1 µM (active); in assay [13] it was 14.9 µM (active); in assay [14], 25.2 µM (active). Moreover, the AC50 in assay [16] is 20 µM (active); in [17], 20 µM (active); in assay [18] it was 29.1 µM (active); in [19], 5.95 µM (active). Further, the outcome in assay [2], in assay [5], in [6], in assay [7], in assay [8] and in [9] was inactive. The outcome in [11], in assay [12] and in assay [15] was inactive.
As for `COc1ccc(C(=O)c2ccccc2)c(O)c1`, the outcome in [1], in assay [2], in [20], in assay [4], in [5] and in [6] was inactive. Further, the result in assay [7], in assay [8], in assay [9], in assay [10], in assay [11] and in assay [12] was inactive. Besides, the result in [13], in assay [14], in assay [15], in assay [16], in [17] and in [18] was inactive. Besides, the result in assay [19] was inactive. Further, the AC50 in [3] was 29.1 µM (active).
As to `Fc1ccc(Br)cc1`, the outcome in assay [1], in assay [2], in assay [20], in assay [3], in [4] and in assay [5] was inactive. For the same compound, the outcome in assay [6], in assay [7], in assay [8], in [9], in assay [10] and in [11] was inactive. For the same compound, the outcome in assay [12], in assay [13], in assay [14], in [15], in assay [16] and in [17] was inactive. Besides, the outcome in [18] and in assay [19] was inactive.
